Molecules are shown by their SMILES. Out of some 290,000 compounds screened, about 670 (0.23%) were called active. The list comes from a sample in which actives are over-represented; it also holds similar structures and randomly drawn compounds. Unmarked numbers belong to inactive results.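 Rule for the calls: active = inhibition above a per-plate limit of that plate's mean compound inhibition plus 3 SD (cut at about 60% in these data); inactive = the rest.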

The assay can be described thus: KLF5 expression inhibitors, primary screen, DLD-1 cells, luminescence (AID 1700).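 Note: 0% = DMSO wells and 100% = LY294002 at 200 µM; higher means less KLF5 promoter-driven luciferase light.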 The conditions noted are these: DLD-1 KLF5 promoter-luciferase reporter, at 5 µM, active compounds read high.
Turning to `COc1ccc(N2CCN(S(=O)(=O)CCNC(=O)C34CC5CC(CC(C5)C3)C4)CC2)cc1`, the inhibition was -7.42%.

Take `CCn1c(=S)sc2c(=O)n(CC(=O)Nc3cccc(Br)c3)c(C)nc21`: the inhibition is -3.48%.

In the case of `O=C(Nc1nc2ccc([N+](=O)[O-])cc2s1)c1ccc(S(=O)(=O)N2CCCc3ccccc32)cc1`, the inhibition was -18.3%.

For the compound `CCOC(=O)CSC1=C(C#N)C(c2sccc2C)CC(=O)N1` (stereo not drawn), the inhibition was 63.2% (active).

As to `N#Cc1ccc(C(=O)Nc2nc(-c3cccs3)c(C(=O)C(F)(F)F)s2)cc1`, the inhibition was 16.3%.

With `COc1ccc(Nc2cc(Cl)ccc2C(=O)O)cn1`, the inhibition was -11.6%.

As to `Cc1ccc(C(=O)NC23CC4CC(CC(C4)C2)C3)c(Cl)c1`, the inhibition was -45.4%.

Regarding `C=CCn1c(SCc2ccc(C(=O)NCCO)cc2)nc2ccccc2c1=O`, the inhibition is -13.8%.

`COc1ccc(N=Cc2c(O)[nH]c3ccccc23)cc1OC`: the inhibition is -9.79%.

Consider `Cc1cccc(CN2CCC(n3nccc3NC(=O)c3ccccc3C)CC2)n1`, for which the inhibition was -34.2%.

`Cc1ccc(CNC(=O)CCS(=O)(=O)c2ccc3c(c2)CC(C)N3C(=O)C2CC2)o1` (stereo not drawn): the inhibition is -9.9%.

Consider `COc1ccccc1N1CCC(N2CCN(CC(C)(C)C)C(CCO)C2)CC1` (stereo not drawn), for which the inhibition is -23.1%.

As to `Cc1cccc(OCC(=O)Nc2ccc(NC(=O)c3ccco3)c(C)c2)c1`, the inhibition is -14.3%.

On to `CCNC(=O)CCc1nc(-c2ccc(C(C)(C)C)cc2)no1`, for which the inhibition was 61.9% (active).

As to `CC1CCN(C(=O)Cn2nnnc2CN2CCOCC2)CC1`, the inhibition is -8.54%.

In the case of `Cc1ccc(CNC(=O)CCNS(=O)(=O)c2ccc(Br)s2)cc1`, the inhibition was -6.34%.

As to `NS(=O)(=O)c1ccc(CCNS(=O)(=O)c2cccc3cccnc23)cc1`, the inhibition was -50.1%.

Regarding `CCn1c(SCC(=O)Nc2nccs2)nnc1-c1ccncc1`, the inhibition was 102% (active).

Take `Clc1ccc(N/N=C/c2cccs2)nn1`: the inhibition is -13.3%.

For the compound `Cc1ccc2c(c1)N(S(=O)(=O)c1cc(-c3cc(C)no3)ccc1C)CCO2`, the inhibition was -37.9%.

Consider `CC(=O)N1CC(=O)N(CC(=O)Nc2ccc(Br)cc2)C1=S`, for which the inhibition was -0.85%.

For `Cn1cc(S(=O)(=O)Nc2ccc(Cl)cc2Cl)c(=O)n(C)c1=O`, the inhibition was -22.9%.

With `O=C(NCC1CCCO1)c1cc2c([nH]c3ccccc32)c(-c2ccc(F)cc2)n1` (stereo not drawn), the inhibition is 12.1%.

On to `CCCCCCn1c(CN2CCCCC2)nc2c1c(=O)n(C)c(=O)n2C`, for which the inhibition is 0.95%.

Turning to `CCC(=O)Nc1ccc2nn(-c3ccc(F)cc3)nc2c1`, the inhibition was -97%.

For the compound `Cc1ccc2[nH]c(=O)c(CN(CCCN(C)C)C(=O)Nc3cccc(Cl)c3)cc2c1`, the inhibition is 109% (active).

Take `Cc1cccc(NC(=O)C2CCN(C(=O)NC3CCCCC3)CC2)c1`: the inhibition is -12.5%.

In the case of `CCn1c(SCC(=O)NC2CC2)nnc1-c1ccncc1`, the inhibition was -7.99%.

Consider `Cc1ccc(C(=O)NCCc2nnc(SCC(=O)Nc3cccc(C(=O)O)c3)n2C)cc1`, for which the inhibition is -36.2%.

For `CCc1ccc(OCC2c3cc(OC)c(OC)cc3CCN2C(C)=O)cc1` (stereo not drawn), the inhibition was -8.46%.

With `CC(C)Oc1ccc(/C=N/NC(=O)c2nnn(-c3nonc3N)c2CN(C)C2CCCCC2)cc1`, the inhibition was -15.7%.

As for `Cc1ccc(CNC(=O)C2CCN(S(=O)(=O)c3ccc4nc5c(c(C(=O)O)c4c3)CC(C)CC5)CC2)cc1` (stereo not drawn), the inhibition is -5.44%.

Take `Cc1nn2c(c1-c1ccccc1)N=C(c1ccco1)CC2c1ccccc1` (stereo not drawn): the inhibition was -26.4%.

Take `Cc1nnc(N/N=C/c2ccccn2)[nH]c1=O`: the inhibition is 2.56%.

As to `CCOc1cc(-c2conc2N)cc(OCC)c1OCC`, the inhibition was 5.84%.

In the case of `CCOc1cc(/C=C2\C(=N)N3N=C(C)SC3=NC2=O)ccc1OCCOc1ccccc1`, the inhibition was -24.1%.

Take `Cn1nccc1C(=O)NC1CCCc2c1cnn2-c1ccc(F)cc1F` (stereo not drawn): the inhibition is 64.7% (active).

`COc1cc(C(=O)NC2CCN(Cc3ccccc3)CC2)cc(Cl)c1OC(C)C`: the inhibition was 0.72%.

With `COc1ccc(CNc2nccs2)cc1`, the inhibition was -8.32%.

`CN1CCN(C(=O)CCc2nc(-c3ccc(Cl)cc3)no2)CC1`: the inhibition was -29.1%.

Take `Cc1ccc(NC(=S)NCCc2ccc(Cl)cc2)c(C)c1`: the inhibition is -19%.

Take `COc1ccccc1C(=O)NC(=S)NC12CC3CC(CC(C3)C1)C2`: the inhibition is -5.49%.

Regarding `COc1ccc(-c2cc(=O)oc3cc(OCC(=O)N(C)C4CCS(=O)(=O)C4)ccc23)cc1` (stereo not drawn), the inhibition was -4.99%.

In the case of `COc1ccc2[nH]cc(/C=C(/C#N)S(=O)(=O)c3ccccc3)c2c1`, the inhibition was -24.4%.

As for `O=c1c2ccccc2nc2n1C1(CCCCC1)Cc1ccccc1-2`, the inhibition was -22.6%.

As for `Cc1ccc(O)c(NC(=O)c2cc(-c3ccco3)on2)c1`, the inhibition was -124%.

On to `N#CCSc1nc(-c2ccccc2)nc2ccc(F)cc12`, for which the inhibition was -32.8%.

As for `O=C(NCc1ccccc1)C(c1ccccc1)N(C(=O)c1csnn1)c1ccc(F)cc1` (stereo not drawn), the inhibition was -8.26%.

For `CCOc1ccccc1CN1CCN(C2CCC2)CC1CCO` (stereo not drawn), the inhibition was 12%.

Take `COc1ccccc1N1CCN(C(=O)c2cc(=O)c3cc(C)cc(C)c3o2)CC1`: the inhibition is 88.2% (active).

`COc1ccc(C(C)NC(=S)NC2CCCCC2)cc1OC` (stereo not drawn): the inhibition is -29.8%.

Consider `CC[C@]1(c2ccccc2OC)C(=O)N(C(=O)OC)N1C(=O)OC`, for which the inhibition was -7.14%.

Turning to `COc1ccc(NCCc2ccccn2)cc1`, the inhibition was -36.1%.

In the case of `CCN(CC)N=Nc1cccc(NC(C)=O)c1`, the inhibition was -51.2%.

As for `O=S(=O)(c1cc(Cl)ccc1Cl)N1CCN(Cc2ccco2)CC1`, the inhibition was -4.75%.

For the compound `COc1ccccc1CNS(=O)(=O)c1ccc2c(c1)NC(=O)CS2`, the inhibition was -51%.

In the case of `COc1ccc(S(=O)(=O)Nc2ccc3c(c2)OCO3)cc1Cl`, the inhibition was -5.73%.

For `Oc1cccc(/C=N/Nc2ccc(Cl)nn2)c1O`, the inhibition was 84.3% (active).

Consider `COc1ccc(C(C)NC(=O)C23CC4CC(CC(C4)C2)C3)cc1` (stereo not drawn), for which the inhibition is 13.8%.

With `COc1cc2c(cc1O)[C@H](Cc1ccc(Oc3cc(C[C@@H]4NCCc5cc(OC)c(O)cc54)ccc3O)cc1)NCC2`, the inhibition is -7.79%.

`COc1ccc(CS(=O)/C(Cl)=C(/Cl)C(=O)Nc2ccc(OC)nc2)cc1` (stereo not drawn): the inhibition was 100% (active).

With `O=C(CN1CCC(O)(c2cccc(C(F)(F)F)c2)CC1)NCCc1ccccc1`, the inhibition is -13%.

On to `COc1ccc(S(=O)(=O)n2nc(C)c(S(=O)(=O)N3CCOCC3)c2C)cc1`, for which the inhibition is -33.4%.

For `CSc1ccc(/C=N\NC(=O)COc2ccc(Cl)cc2Br)cc1`, the inhibition is -9.23%.

For the compound `O=C(N/C(=C\c1ccc(O)cc1)C(=O)N1CCCCC1)c1ccccc1`, the inhibition is -7.29%.

`Cc1cccc(C(=O)NCCCN(C)CCCNC(=O)c2cccc(C)c2)c1`: the inhibition is -59.8%.

As for `CCN1C(=O)/C(=C2/Sc3ccc(OC)cc3N2C)SC1=Nc1ccc(C)cc1`, the inhibition was -15.8%.

With `Cc1ccc(S(=O)(=O)N(Cc2ccccc2)c2ccccn2)cc1[N+](=O)[O-]`, the inhibition was -20.6%.

`COc1cccc(-c2nc(CS(=O)CC(=O)NCc3ccc(F)cc3)c(C)o2)c1` (stereo not drawn): the inhibition is -11.1%.

Take `CCOC(=O)c1ccc(NC(=O)Cc2cccs2)cc1`: the inhibition is -60.6%.

In the case of `O=C(NC(Nc1nc2ccc([N+](=O)[O-])cc2s1)(C(F)(F)F)C(F)(F)F)c1ccccc1`, the inhibition was 67.7% (active).

As for `CC[C@H]1CN2CCc3cc(OC)c(OC)cc3[C@@H]2C[C@@H]1C[C@H]1NCCc2cc(OC)c(OC)cc21`, the inhibition was 106% (active).

For `CCCCCCCCn1c2c(c(=N)c3c1CCC3)CCCC2`, the inhibition was 72.8% (active).

Turning to `Cc1ccc(OCCCC(=O)Nc2ccc(S(=O)(=O)Nc3cc(C)nc(C)n3)cc2)cc1`, the inhibition is 0.85%.

Turning to `COc1ccc(NC(=O)CCCN2C(=O)C(c3ccccc3)Oc3cccnc32)cc1` (stereo not drawn), the inhibition is -1.26%.

With `COc1cc2c(cc1OC)CN(C(=O)c1cc(=O)c3ccccc3o1)CC2`, the inhibition was 37.6%.

For the compound `CCCCC[C@H]1CN(C2CCCCC2)C(=O)[C@@H]1CC(=O)NCc1ccc(OC)cc1`, the inhibition was -12.3%.

`O=C(N/N=C/c1sc(N2CCCCC2)nc1-c1cccs1)c1cccnc1`: the inhibition is -30.2%.

Source of the values: PubChem BioAssay AID1700 (The Scripps Research Institute Molecular Screening Center, 2009).
